Screening results deposited in PubChem by several laboratories.
SUMO Mot1 rescue: blocks SUMOylation pathway, rescuing yeast Mot1-301 growth. S. cerevisiae Mot1-301 growth rescue, ATP luminescence, 38.5C; percent above DMSO median, 100 means doubled. growth rescue, % at 18.8 µM. hit rate 1% among 320,000. AID 2716;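 active = every valid replicate shows activation above 250% relative to neutral control wells; inactive = the rest, any valid replicate at or below 250%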
NTR1 agonist: agonists of human neurotensin receptor NTR1 | NTR1-U2OS beta-arrestin-GFP spot imaging, agonist mode | activation, % at 20 µM | hit rate 0.17% among 330,000 | AID 493036;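 active = activation at or above 40% of the spot to cytoplasm intensity ratio, with at least 20 cells analyzed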
Target sequence (P30989 whole entry, looked up): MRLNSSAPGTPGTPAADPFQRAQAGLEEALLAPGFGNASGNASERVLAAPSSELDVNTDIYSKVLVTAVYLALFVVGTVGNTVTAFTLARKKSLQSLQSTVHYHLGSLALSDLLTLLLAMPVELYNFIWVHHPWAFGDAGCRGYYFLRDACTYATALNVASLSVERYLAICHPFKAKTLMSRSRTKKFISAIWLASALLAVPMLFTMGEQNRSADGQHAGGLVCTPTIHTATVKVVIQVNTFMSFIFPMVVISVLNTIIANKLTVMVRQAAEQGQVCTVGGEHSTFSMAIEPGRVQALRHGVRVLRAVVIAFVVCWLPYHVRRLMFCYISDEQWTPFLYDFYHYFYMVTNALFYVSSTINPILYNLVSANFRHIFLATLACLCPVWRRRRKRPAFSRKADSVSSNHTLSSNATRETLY
AI-2 QS modul: modulators of Vibrio harveyi AI-2 quorum sensing system; Vibrio harveyi JMH597 AI-2 luminescence/OD600 ratio, 9 h; stronger effect = lower value; strain lacks LuxN and CqsS sensors; 0 = neutral-control median; activity change, % at 7.5 µM; hit rate 0.4% among 300,000; AID 2094; in the data active = activity change below about -75%, passing the limit was not always enough;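 note: luminescence divided by OD600 gain over 9 h not by final OD600 alone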
NR3A LBD binder: modulates the human NR3A ligand-binding domain; hit rate 2.5% among 340,000; NR3A LBD differential scanning fluorimetry, Tm shift; 0% = protein alone, 100% = glycine-bound protein; Tm shift relative to glycine control, % at 25 µM;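 active = melting temperature shift of at least 10% of the positive control shift, at one fixed dose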
H9c2 protect: modulators protecting cardiomyocytes from myocardial damage. H9c2 cardiomyocytes, H2O2 injury protection, ATPLite, 2 h. protection from H2O2 cell death, % at 20 µM. hit rate 0.63% among 360,000;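 active = compounds giving at least 50% protection of heart cells from peroxide-induced death in the single-dose screen, raw or plate-pattern-corrected value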
AHR act: human AHR activation; P35869; AHR-responsive luciferase reporter cells, luminescence; activation, % at 5 µM; hit rate 2.5% among 320,000; AID 2796; in the data active = activation above about 47%
A number is an active result; - = inactive; . = no result shown. A selection: hits, their analogues and other compounds. The true share with any hit is near 6.2%.

SMILES	SUMO Mot1 rescue	NTR1 agonist	AI-2 QS modul	NR3A LBD binder	H9c2 protect	AHR act
CCCCCCCCC(=O)c1c(OC)oc(C=O)cc1=O	.	.	.	.	-	.
Cc1nn(-c2ccc(C(=O)O)cc2)c(=O)c2ccccc12	.	-	-	-	-	-
O=C(/C=C/c1ccc(OCCCF)cc1)Nc1ccnc(-c2cccnc2)n1	-	-	-	-	-	-
Cc1nc(NCCCN2CCOCC2)c2oc3ccccc3c2n1	-	-	-	-	-	-
NC(=O)COC(=O)c1sc2ccccc2c1Cl	545	-	-	-	-	-
O=C(NNC(=O)c1ccccc1OCc1ccccc1)c1ccccc1O	-	-	-	-	-	.
COc1cc(OC)c2c(-c3ccccc3)cc(=O)oc2c1C(CCN1CCCCC1)c1ccc(N(C)C)cc1 (centres undefined)	-	-	-	-	-	-
O=C(NNc1ccc(-c2csnn2)cc1)c1cc(Cl)cc(Cl)c1	283	-	-	-	-	-
NC(=O)c1cc2ccccc2o/c1=N/NC(=O)c1ccccc1	-	-	-	-	-	51
O=C(CCC(=O)N1CCN(C2CCCCC2)CC1)Nc1nnc(C(F)(F)F)s1	-	-	-	-	65	-
COc1ccccc1/C=C/C(=O)OCC(=O)N1CCc2ccccc21	-	-	.	-	-	-
NS(=O)(=O)c1ccc(CNC(=O)c2cc(-c3cccnc3)nc3ccc(Br)cc23)cc1	-	-	-	-	-	-
Cc1nnc(NC(=O)c2oc3ccccc3c2C)s1	-	-	-	-	-	62.2
N#Cc1cccc(C#N)c1Oc1ccc(S(=O)(=O)Nc2ccc(Cl)cc2)cc1	-	-	-	10	-	-
CC(=O)c1cccc(OCc2cc(C(=O)NCc3nc(C)c(C)s3)no2)c1	-	-	-	-	-	-
CC(C)(C)C(=O)NC(=S)N1CCCC1	-	-	-	-	-	-
Cc1ccc(NC(=O)CN2C(=O)NC(C)(C3CC3)C2=O)cc1S(=O)(=O)N1CCCCC1 (centres undefined)	-	-	.	-	-	-
O=C(COC(=O)c1ccccc1O)NC12CC3CC(CC(C3)C1)C2	-	-	.	-	-	-
O=C(Nc1nccs1)c1sc2ccccc2c1Cl	-	-	-	-	-	47
O=C(NNC(=O)c1ccc(Cl)s1)c1csc(N2CCOCC2)n1	-	-	-	-	-	-
CC(C)c1nnc(NC(=O)c2sc3ccccc3c2Cl)s1	-	-	-	-	-	71
O=[N+]([O-])c1ccc(/C=N/NC(=S)Nc2ccc(Cl)cc2Cl)s1	-	-	-	11	-	-
COc1ccc([C@@H]2CC(=O)c3c(O)cc(O)cc3O2)cc1O	-	-	.	-	-	-
C[C@H]1CN([C@@H](C)CO)C(=O)CCCn2nncc2CO[C@@H]1CN(C)C(=O)NC1CCCCC1	.	.	.	.	-	.
CC1CC1C(=O)Nc1nc(-c2cccs2)c(-c2cccs2)s1 (centres undefined)	-	-	-	-	-	78
SMILES	SUMO Mot1 rescue	NTR1 agonist	AI-2 QS modul	NR3A LBD binder	H9c2 protect	AHR act
CCOc1ccc(S(=O)(=O)N2CCCCC2)cc1NC(=O)Cc1ccsc1	-	-	.	-	-	-
O=[N+]([O-])c1ccc(O)c(/C=N/Nc2nc3ccccc3[nH]2)c1	-	-	-	-	-	57
COc1ccc2c(c1)[nH]c1c(N3CCN(Cc4ccc5c(c4)OCO5)CC3)ncnc12	-	43	-	-	-	-
Cc1ccc(Nc2nc(COC(=O)COc3ccc(C=O)cc3)cs2)cc1	-	-	-	10	-	-
Cc1ccc(C(=O)NCCNc2ccc([N+](=O)[O-])cc2C(F)(F)F)cc1	-	-	-	-	-	-
COc1cc(N2C(=O)C=CC2=O)c(OC)cc1Cl	-	-	-92	-	-	-
CC(=O)Nc1ccc(/C(C)=N/Nc2nc(Nc3cccc4ccccc34)nc(N3CCOCC3)n2)cc1	-	-	-	-	63.1	-
O=S(=O)(c1ccc(SCc2ccc(Cl)cc2)nc1)N1CCCC1	-	-	.	-	-	-
O=C(N/N=C/c1ccc(Cl)cc1)c1cc(-c2cccnc2)nc2ccccc12	-	-	-	-	-	-
O=C(NCc1cccnc1)c1cc(C2CCCCN2C(=O)c2ccc3ccccc3c2)on1 (centres undefined)	.	.	.	.	-	.
Cc1cc(C(=O)N/N=C/c2ccc(-c3cccc(Cl)c3Cl)o2)n[nH]1	-	-	-	13	-	-
